D2 antagonist: HTS Assay for Allosteric Antagonists of the Human D2 Dopamine Receptor: Primary Screen for Antagonists | D(2) dopamine receptor (Homo sapiens), P14416 | HEK293 TREx D2 cells, calcium flux, dopamine EC80 | inhibition, % at 10 µM | actives 2% (n = 340,000) | AID 485344, 2010; in the data active = inhibition above about 30%; inactive = below that, where a call was filed; also: 0% is about no effect
Target sequence (P14416 whole entry, looked up): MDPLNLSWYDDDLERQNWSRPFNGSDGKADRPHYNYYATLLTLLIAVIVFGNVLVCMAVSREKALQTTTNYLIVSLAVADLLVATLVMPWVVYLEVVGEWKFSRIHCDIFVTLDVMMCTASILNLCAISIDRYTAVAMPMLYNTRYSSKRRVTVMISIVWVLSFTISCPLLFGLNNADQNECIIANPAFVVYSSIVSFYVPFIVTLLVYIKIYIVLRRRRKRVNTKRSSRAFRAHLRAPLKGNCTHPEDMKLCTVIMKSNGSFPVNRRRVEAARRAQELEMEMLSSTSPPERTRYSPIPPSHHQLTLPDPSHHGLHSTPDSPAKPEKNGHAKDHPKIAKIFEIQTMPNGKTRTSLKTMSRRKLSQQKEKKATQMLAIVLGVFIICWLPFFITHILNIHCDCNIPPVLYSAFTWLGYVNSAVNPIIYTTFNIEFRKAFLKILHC
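Compounds are added to dye-loaded, induced HEK293 T-REx cells coupled to calcium release via D2; after a 3 min kinetic read an EC80 dopamine stimulus is given and fluorescence is recorded for 3 more min.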
D2 ag-1: HTS Assay for Allosteric Agonists of the Human D2 Dopamine Receptor: Primary Screen for Agonists; HEK293 T-REx D2 cells, calcium flux agonist mode; activation, % at 2 µM; actives 0.53% (n = 340,000); AID 485358, 2010;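 active = activation over 3 SD above normal in the single-dose calcium agonist read, cut at about 30% in these data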; also: 0% is about no effect
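HEK293 Trex D2 cells, tetracycline-induced, o/n 30 C 5% CO2; no-wash Ca dye, RT 30–90 min; 10-cycle baseline, 23 nl cpd added, kinetic Ca read 180 s; agonist hits = positive Ca response.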
D2 ag-2: Beta-Arrestin HTS for Positive Allosteric Modulators of the Human D2 Dopamine Receptor: Agonists. D(2) dopamine receptor (Homo sapiens), P14416. DiscoveRx PathHunter D2 beta-arrestin, luminescence, 90 min; 100% = 57 uM dopamine signal. activation, % (concentration not given with the values). actives 0.084% (n = 360,000); in the data active = activation above about 40%
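Agonist mode: compounds alone added to overnight-plated D2 PathHunter cells for 90 min at 37 C, with 57 uM final dopamine (EC100) defining full response. Beta-arrestin recruitment detected by chemiluminescent reagent, read after 1 h at ambient temperature.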
D2 PAM-1: Beta-Arrestin HTS for Positive Allosteric Modulators of the Human D2 Dopamine Receptor: Potentiators | DiscoveRx D2 beta-arrestin cells, luminescence, 90 min; 100% = 57 uM dopamine signal | D(2) dopamine receptor (Homo sapiens), P14416 | potentiation, % (no concentration beside the values) | AID 624464, 2012 | actives 0.23% (n = 360,000); in the data active = potentiation above about 50%
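D2 cells co-treated with compound plus 50 nM dopamine (EC20) for 90 min at 37 deg C to detect potentiation. Beta-arrestin recruitment was read as enzyme-fragment luminescence after 1 h at ambient temperature. Full response was set by 57 uM dopamine.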
D2 PAM-2: HTS Assay for Positive Allosteric Modulators of the Human D2 Dopamine Receptor: Primary Screen for Potentiators. HEK293 T-REx D2, calcium flux, EC20 dopamine potentiation. potentiation, % at 10 µM. actives 0.34% (n = 340,000). AID 485347, 2010;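 active = potentiation over 3 SD above the plate norm, cut at about 30% in these data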; also: 0% is about no effect
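Using a no-wash calcium dye in inducible, force-coupled HEK293 Trex cells expressing D2, we tracked fluorescence each second for 180 s after compound, then for 180 s after EC20 dopamine to detect augmented signalling.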
Starred values were filed as active, the others as inactive. Compounds with a hit are over-represented: about 2.4% of the library has one in this group of screens.

Results for O=C(CN1CCN(c2ccccn2)CC1)Nc1nc2ccccc2s1 ?
D2 antagonist: -8; D2 ag-1: 0; D2 ag-2: 6; D2 PAM-1: 6; D2 PAM-2: 10

How did Cc1ccc(/C=N\NC(=O)c2ccc3c(c2)OCO3)o1 do in these assays?
D2 antagonist: 32*; D2 ag-1: 0; D2 ag-2: -1; D2 PAM-1: -16; D2 PAM-2: -24

Results for COc1ccc(Cl)cc1NC(=O)CSc1nnc(COc2ccccc2)n1C ?
D2 antagonist: 43*; D2 ag-1: -1; D2 ag-2: 1; D2 PAM-1: -22; D2 PAM-2: -30

What do the screens show for `Cc1ccc(S(=O)(=O)N/N=C\c2cccnc2)cc1`?
D2 antagonist: 35*; D2 ag-1: 0; D2 ag-2: 4; D2 PAM-1: -14; D2 PAM-2: -1

Results for CC(=O)c1ccc(NC(=O)c2cc(-c3ccc(C)s3)nc3ccccc23)cc1 ?
D2 ag-1: 1; D2 PAM-2: -6

How did O=C(CSc1nc(=O)n(Cc2ccco2)c2c1CCC2)NCc1ccccc1Cl do in these assays?
D2 PAM-2: 14

What do the screens show for `Cc1cc(C)c(N=Cc2c(O)n(-c3nccs3)c(=O)c3ccccc23)c(C)c1`?
D2 antagonist: 41*; D2 ag-1: 1; D2 ag-2: -3; D2 PAM-1: -33; D2 PAM-2: -27

What do the screens show for `CCCNC(=O)C1(C)CCCN(C(=O)c2cc(C)nn2C(C)(C)C)C1` (stereo not given)?
D2 ag-2: -2; D2 PAM-1: -4

How did Cc1ccc(NC(=O)C2CCCN2c2nn3c(=O)cc(C)nc3s2)cc1 (stereo not given) do in these assays?
D2 ag-2: -1; D2 PAM-1: -2

How did CC1=C(c2ccc(C)c(C)c2)S(=O)(=O)N(Cc2ccc(C(=O)NC(C)c3ccccc3)cc2)C1=O (stereo not given) do in these assays?
D2 ag-1: 1; D2 PAM-2: -2

Results for COc1ccccc1/C=C/CN1CCN(Cc2ccc(C)o2)C(CCO)C1 (stereo not given) ?
D2 antagonist: 49*; D2 ag-1: 0; D2 ag-2: -4; D2 PAM-1: -17; D2 PAM-2: -21

Results for Cc1cc(C)n(C(=O)CNc2cccc(Cl)c2C)n1 ?
D2 antagonist: -3; D2 ag-1: 0; D2 ag-2: -1; D2 PAM-1: -23; D2 PAM-2: -2

What do the screens show for `COc1ccc(N(CC(=O)Nc2cccnc2)S(=O)(=O)c2ccccc2)cc1Cl`?
D2 antagonist: 31*; D2 ag-1: 0; D2 ag-2: -1; D2 PAM-1: -8; D2 PAM-2: -21

How did COc1ccc(NS(=O)(=O)c2c(C)cc(C)cc2C)cc1 do in these assays?
D2 antagonist: 34*; D2 ag-1: 1; D2 ag-2: -1; D2 PAM-1: 11; D2 PAM-2: -5

What do the screens show for `Cc1ccc(NC(=O)CC2S/C(=N/N=C/C=C/c3ccccc3)NC2=O)cc1Cl` (stereo not given)?
D2 antagonist: 10; D2 ag-1: 0; D2 ag-2: -2; D2 PAM-1: -1; D2 PAM-2: 7

Results for Cc1cc(C)cc(Nc2ncnc3c2nc2n3CCCC2)c1 ?
D2 ag-1: 0; D2 PAM-2: 0

What do the screens show for `COc1ccc(-n2nc([N+](=O)[O-])c(=NCc3cccnc3)n2O)cc1`?
D2 antagonist: -11; D2 ag-1: -1; D2 ag-2: inconclusive; D2 PAM-1: inconclusive; D2 PAM-2: -3

How did CCC(=O)N1c2ccccc2CC1C(=O)NCc1cc(OC)ccc1OC (stereo not given) do in these assays?
D2 ag-1: 1; D2 PAM-2: 2

Results for Cc1ccc2c(c1)N(CC(=O)Nc1ccccc1F)C(=O)CO2 ?
D2 antagonist: 9; D2 ag-1: 0; D2 ag-2: -6; D2 PAM-1: 0; D2 PAM-2: 8

How did O=c1[nH]c2ccccc2cc1CN(CC1CCCO1)S(=O)(=O)c1ccccc1 (stereo not given) do in these assays?
D2 antagonist: 35*; D2 ag-1: 0; D2 ag-2: 5; D2 PAM-1: 0; D2 PAM-2: -25

How did CCc1ccc(OCC(=O)Nc2cc3oc4ccccc4c3cc2OC)c(Br)c1 do in these assays?
D2 ag-1: 0; D2 PAM-2: 4

What do the screens show for `CCCCN=C(C)C1=C(O)CSC1=O`?
D2 antagonist: -2; D2 ag-1: 0; D2 ag-2: 0; D2 PAM-1: -1; D2 PAM-2: 5

How did O=C(NCc1cccn1Cc1ccccc1)Nc1cccc(C(F)(F)F)c1 do in these assays?
D2 ag-1: 0; D2 PAM-2: -20

What do the screens show for `S=C(Nc1ccccc1Cl)N1CCC(c2ccccc2)C1` (stereo not given)?
D2 antagonist: 2; D2 ag-1: -1; D2 ag-2: -4; D2 PAM-1: 2; D2 PAM-2: -6

What do the screens show for `COc1ccc(F)cc1C(=O)C1CCCN(Cc2cccn2-c2cccnc2)C1` (stereo not given)?
D2 antagonist: 74*; D2 ag-1: 1; D2 ag-2: -4; D2 PAM-1: -20; D2 PAM-2: -38

How did CCOc1ccccc1N1CCN(Cc2ccc(OC)c(OC)c2)CC1 do in these assays?
D2 antagonist: 94*; D2 ag-1: -2; D2 ag-2: -1; D2 PAM-1: 1; D2 PAM-2: -27

How did CCN1C(=O)/C(=C/c2ccc(N3CCCC3)cc2)NC1=S do in these assays?
D2 antagonist: 8; D2 ag-1: 59*; D2 ag-2: 1; D2 PAM-1: -11; D2 PAM-2: -17

Results for Cc1cccc(C(=O)Nc2ccc(O)c3c(=O)cc(-c4ccccc4Cl)oc23)c1 ?
D2 antagonist: 31*; D2 ag-1: 0; D2 ag-2: -6; D2 PAM-1: -7; D2 PAM-2: -3

What do the screens show for `O=C(CSc1ncc(-c2ccccc2)n1C1CCCC1)N1CCc2ccccc21`?
D2 antagonist: 31*; D2 ag-1: 0; D2 ag-2: -2; D2 PAM-1: -22; D2 PAM-2: -31

What do the screens show for `Cc1ccccc1NC(=O)Cn1c(=O)n(Cc2ccccc2)c(=O)c2sc3ccccc3c21`?
D2 ag-1: 0; D2 PAM-2: 15

Bioassay records: PubChem BioAssay, National Center for Advancing Translational Sciences (NCATS)
